From article PMC4552634, “A New Set of Chemical Starting Points with Plasmodium falciparum Transmission-Blocking Potential for Antimalarial Drug Discovery” (PLoS ONE, 2015)
In all, about 13,000 compounds went through this assay and about 3,200 (25%) showed an effect of 50% or more. The list shows a part of the results.

Test system: P. falciparum stage V gametocytes
Set-up: BacTiter-Glo ATP luminescence viability of purified stage V gametocytes in 384-well plates, per cent inhibition versus DMSO
Details: 48 h, 5 µM; inhibitor

For `Cn1cccc1CCNCc1ccc(-c2cccc(-c3nc4ccccc4[nH]3)c2)cc1.O=C(O)C(F)(F)F` [TCMDC-132543], which “% Inhibition” value is on record?
The value was 2.509%.

With `Cc1cc(C(F)(F)F)cc(-n2ncc(-c3ccc(C(=O)NCc4ccccc4N)cc3)c2N)n1` [TCMDC-136658] as the molecule, how does the “% Inhibition” value read?
The value was -13.23%.

Which “% Inhibition” value does the source give for `c1ccc2[nH]c(-c3ccc(-c4ccc(CN5CCCCC5)cc4)s3)nc2c1` [TCMDC-136768] here?
Its value is 35.93%.

For `N#Cc1cccc(NC(=O)Nc2ccc3c(c2)CCN(C2CCC2)CC3)c1` [TCMDC-136005], which “% Inhibition” value is on record?
The value was 22.54%.

For `COc1cccc(C(=O)Nc2nonc2-c2ccc(OC)c(OC)c2)c1` [TCMDC-125403], which “% Inhibition” value is on record?
Its value is 43.85%.

Which “% Inhibition” value does the source give for `O=S(=O)(Nc1cccc(CCN2CCCCC2CCN2CCCC2)c1)c1ccc2ccccc2c1` (centres unmarked) [TCMDC-134091] here?
The value was 64.43%.

Which “% Inhibition” value does the source give for `C=CCn1c(=N)c(C(=O)NCc2ccc(F)cc2)cc2c(=O)n3cccc(C)c3nc21` [TCMDC-125128] here?
Its value is 82.89%.

Which “% Inhibition” value does the source give for `COc1cc2nc(NCCc3ccccc3)nc(NCc3cc(C)no3)c2cc1OC` [TCMDC-135435] here?
Its value is 96.72%.

How did the “% Inhibition” value turn out when `O=C(N/N=C/c1nc2ccccc2[nH]1)c1cccc([N+](=O)[O-])c1` [TCMDC-125792] was run?
The value was 11.6%.

With `Fc1ccc(CNc2ccc3ncc(-c4cccnc4)n3n2)cc1` [TCMDC-136674] as the molecule, how does the “% Inhibition” value read?
Its value is 19.94%.

`FC(F)(F)c1cccc(Nc2nc3ccccc3nc2Nc2cccc(C(F)(F)F)c2)c1` [TCMDC-124162] was tested. Which “% Inhibition” value did it give?
Its value is 95.6%.

`Cn1nc(-c2ccccc2F)c2cc(C(=O)NC3CCN(Cc4ccccc4)CC3)sc21` [TCMDC-123582] was tested. Which “% Inhibition” value did it give?
The value was 63.05%.

For `Clc1cccc(-c2nc(Nc3ccnc(-c4ccc(CN5CCOCC5)cc4)c3)c3ccccc3n2)c1` [TCMDC-138870], which “% Inhibition” value is on record?
Its value is -2.785%.

Which “% Inhibition” value does the source give for `CCCCc1ccc(-c2nc(NC(=O)Nc3nc(-c4ccccc4)[nH]c3C(=O)OCC)c(C(=O)OCC)[nH]2)cc1` [TCMDC-138897] here?
The value was -17.92%.

With `CCc1ccc(CN2CCC(CNC(=O)c3cc(-c4cccc(Cl)c4)cs3)C2)cc1` (stereo not drawn) [TCMDC-134434] as the molecule, how does the “% Inhibition” value read?
Its value is 86.46%.

`Clc1ccc(-c2cc(-c3csc(NCCN4CCCCC4)n3)on2)cc1` [TCMDC-140321] was tested. Which “% Inhibition” value did it give?
The value was -2.378%.

How did the “% Inhibition” value turn out when `CNCCNCc1ccc(-c2cccc(-c3nc4ccc(F)cc4[nH]3)c2)cc1` [TCMDC-132836] was run?
The value was 79.45%.

With `Cc1cn(CC(=O)Nc2cccc(-c3cccc(-c4nc5c(C)cccc5[nH]4)c3)c2)c(=O)[nH]c1=O` [TCMDC-137037] as the molecule, how does the “% Inhibition” value read?
Its value is -3.611%.

`CCCNCc1ccc(-c2ccc(CN(C(=O)c3nn(-c4ccccc4)nc3C)C3CC3)cc2)nc1` [TCMDC-141550] was tested. Which “% Inhibition” value did it give?
Its value is 42.93%.

`COc1ccc(-c2nc3cccnc3n2CC(=O)Nc2cc(Cl)c(Cl)cc2Cl)c(OC)c1` [TCMDC-135101] was tested. Which “% Inhibition” value did it give?
Its value is 5.638%.

For `O=S(=O)(c1cc(Cl)ccc1Cl)N1CCCCC(c2ccc(C(F)(F)F)cc2)=N1` [TCMDC-134538], which “% Inhibition” value is on record?
Its value is -6.074%.

For `CC(C)(C)c1ccc(CNC(=O)c2ccc(-c3nc4ccc(Cl)cc4[nH]3)cc2)cc1` [TCMDC-140442], which “% Inhibition” value is on record?
Its value is 5.243%.

`CCCc1cc(=O)[nH]c(-n2nc(C)cc2NC(=O)C(CC)c2ccccc2)n1` (centres unmarked) [TCMDC-124941] was tested. Which “% Inhibition” value did it give?
The value was 11.79%.

How did the “% Inhibition” value turn out when `Cn1nc(C(F)(F)F)c(-c2ccc(Br)cc2)c1NC(=O)Nc1ccc(F)cc1F` [TCMDC-124576] was run?
Its value is 44.22%.

With `CCCCc1ccc(Cc2cnc3nc(N)nc(N)c3c2C)cc1` [TCMDC-138045] as the molecule, how does the “% Inhibition” value read?
Its value is -16.41%.

Which “% Inhibition” value does the source give for `Cc1c(F)cc(C(=O)NC2CC2)cc1-c1ccc2c(cnn2S(=O)(=O)c2ccc(C#N)cc2)c1` [TCMDC-135240] here?
Its value is -5.005%.

`Cc1ccc(Nc2nc(C)cc(Nc3cccc(C#N)c3)n2)cc1` [TCMDC-133460] was tested. Which “% Inhibition” value did it give?
Its value is 4.468%.

With `Cc1cc(N2CCCC2)nc(Nc2ccc(NC(=O)c3ccco3)cc2)n1` [TCMDC-124965] as the molecule, how does the “% Inhibition” value read?
Its value is -16.57%.

For `Cc1nc(-c2cccc(Nc3nccc(NCC(O)c4ccc(C(F)(F)F)cc4)n3)c2)cs1` (stereo not drawn) [TCMDC-136591], which “% Inhibition” value is on record?
Its value is 22.87%.

With `Cn1ncc2ccc(Nc3nccc(-c4ccc5c(c4)c(N)nn5C)n3)cc21` [TCMDC-137049] as the molecule, how does the “% Inhibition” value read?
The value was 80.69%.

For `CCc1ccc(S(=O)(=O)Nc2ccc(CCN(C)C3CCN(C)CC3)cc2)cc1` [TCMDC-134082], which “% Inhibition” value is on record?
Its value is 40.08%.

`O=C(Nc1cccc(CN2CCN(C(=O)c3cccc(Cl)c3)CC2)c1)c1cccs1` [TCMDC-136326] was tested. Which “% Inhibition” value did it give?
Its value is 0.1034%.

`CCOc1ccccc1C(=O)N1CCc2cc3nccc(N4CCN5CCC[C@H]5C4)c3cc21` [TCMDC-140042] was tested. Which “% Inhibition” value did it give?
The value was 21.16%.

`O=C(Nc1cc(C(F)(F)F)cc(C(F)(F)F)c1)c1cccc([N+](=O)[O-])c1` [TCMDC-123503] was tested. Which “% Inhibition” value did it give?
The value was -13.95%.

`O=C(Nc1ccc(-c2ccc(-c3nc4cc(C(F)(F)F)ccc4[nH]3)s2)cc1)c1c[nH]cn1` [TCMDC-136933] was tested. Which “% Inhibition” value did it give?
The value was 1.444%.

`CCOc1ccc(C=CC(=O)Nc2ccc3nc(N4CCN(C)CC4)cc(C)c3c2)cc1OC` [TCMDC-125866] was tested. Which “% Inhibition” value did it give?
Its value is -25.94%.

Which “% Inhibition” value does the source give for `c1cn(CCCNc2ncc(-c3ccsc3)c(-c3nccs3)n2)cn1` [TCMDC-125364] here?
The value was 29.61%.

How did the “% Inhibition” value turn out when `N#Cc1cccc(C(=O)Nc2cccc(-c3ccc(C(=O)NCCCN4CCOCC4)cc3)c2)c1` [TCMDC-133694] was run?
The value was -17.34%.

Which “% Inhibition” value does the source give for `COc1ccc(NC(=O)/C=C/c2ccc(-c3ccc(-c4noc(C)n4)cc3)cc2)cc1OCCN(C)C` [TCMDC-138985] here?
Its value is 62.93%.

With `O=C(CSc1n[nH]c(=O)n1Cc1ccccc1)Nc1ccccc1-c1ccccc1` [TCMDC-123557] as the molecule, how does the “% Inhibition” value read?
Its value is 0.01985%.

With `CC(C)(C)c1ccc(NC(=O)c2cccc(CN3CCCN(Cc4ccc(F)cc4)CC3)c2)cc1` [TCMDC-135985] as the molecule, how does the “% Inhibition” value read?
Its value is -30.03%.

Which “% Inhibition” value does the source give for `Cc1ccc(C(=O)Nc2cccc([N+](=O)[O-])c2)cc1S(=O)(=O)N1CC(C)CC(C)C1` (stereo not drawn) [TCMDC-123731] here?
The value was 8.733%.

`CN(Cc1ccccc1)C1CCCN(c2cc(NC(=O)c3cccs3)ccn2)C1` (centres unmarked) [TCMDC-135007] was tested. Which “% Inhibition” value did it give?
The value was -39.99%.

`COc1ccc(-c2nc3c(NCc4ccccc4)nccc3[nH]2)c(OC)c1` [TCMDC-137551] was tested. Which “% Inhibition” value did it give?
The value was -15.03%.

How did the “% Inhibition” value turn out when `Cc1ccc(-c2cnc(N)c3cc(-c4ccnc(N)n4)ccc23)cc1` [TCMDC-134544] was run?
Its value is 25.6%.

`COC(=O)C1=C(C)NC2=C(C(=O)CC(c3ccc(OC)c(OC)c3)C2)C1c1cccc(O)c1` (stereo not drawn) [TCMDC-125609] was tested. Which “% Inhibition” value did it give?
Its value is 17.77%.

With `CC[C@H]1CN2CC[C@@H]1C[C@H]2[C@H](O)c1cc[n+]([O-])c2ccc(OC)cc12` [TCMDC-142004] as the molecule, how does the “% Inhibition” value read?
Its value is 8.307%.

How did the “% Inhibition” value turn out when `COc1ccc(Nc2ncc3c(-c4cccc(NC(=O)Cc5cccnc5)c4)c[nH]c3n2)cc1OC` [TCMDC-135285] was run?
The value was -50.17%.

How did the “% Inhibition” value turn out when `Cc1sc(N2CCCCC2)nc1C(=O)Nc1ccc(F)cc1C(F)(F)F` [TCMDC-134301] was run?
Its value is -22.08%.

For `CN(C)CCCOc1cc(NC(=O)Nc2ccc(-c3ccncc3)c3ccccc23)ccc1I` [TCMDC-139136], which “% Inhibition” value is on record?
The value was 21.74%.

`O=C(Nc1ccc2ccccc2c1)N1CCC(NCc2cccc([N+](=O)[O-])c2)CC1` [TCMDC-141278] was tested. Which “% Inhibition” value did it give?
Its value is 22.21%.

How did the “% Inhibition” value turn out when `O=S(=O)(c1ccc(OCc2ccc(Cl)cc2)cc1)c1cc2c(cc1O)CCN(C1CCC1)CC2` [TCMDC-135997] was run?
Its value is 28.22%.

`COc1ccc(NC(=O)[C@H](Cc2ccccc2)Nc2nc(NCCN3CCCC3)ncc2C)cc1` [TCMDC-134860] was tested. Which “% Inhibition” value did it give?
The value was 27.32%.

How did the “% Inhibition” value turn out when `Brc1cc2c(cc1C=NNc1nc(Nc3ccccc3)nc(Nc3ccccc3)n1)OCO2` [TCMDC-124195] was run?
Its value is 14.96%.

How did the “% Inhibition” value turn out when `FC(F)(F)c1ccc(CNCC2CCN(Cc3ccc4c(c3)OCO4)CC2)cc1` [TCMDC-141674] was run?
Its value is 9.475%.

Which “% Inhibition” value does the source give for `Cc1[nH]c(C)c(-c2ccc(S(=O)(=O)c3ccc(Cl)cc3)cc2)c(=O)c1Cl` [TCMDC-137412] here?
The value was 67.97%.

`COC(=O)c1ccc(CC(C)NCC(O)c2cccc(OCc3ccccc3)c2)cc1` (stereo not drawn) [TCMDC-131486] was tested. Which “% Inhibition” value did it give?
Its value is 29.25%.

For `O=C(Nc1cccc(-c2ccc(-c3nc4ccccc4[nH]3)cc2)c1)Nc1ccc2c(c1)OCO2` [TCMDC-133164], which “% Inhibition” value is on record?
The value was -3.868%.

Which “% Inhibition” value does the source give for `NC(=O)c1ccc(-c2ccc3ccnc(N)c3c2)cc1` [TCMDC-133429] here?
Its value is 50%.

Which “% Inhibition” value does the source give for `CSc1ccc2ccccc2c1CNCCCCCCNCc1c(SC)ccc2ccccc12` [TCMDC-137758] here?
Its value is 72.82%.

Which “% Inhibition” value does the source give for `CC[C@H]1CN2CC[C@H]1C[C@H]2[C@H](O)c1cc(-c2ccccc2C(F)(F)F)nc2ccc(OC)cc12` [TCMDC-141198] here?
The value was -3.019%.

For `COc1cccc(OC)c1CN1CCC(N(C)CCCCCCCCCN2CCC(OC(=O)Nc3ccccc3-c3ccccc3)CC2)CC1` [TCMDC-134690], which “% Inhibition” value is on record?
The value was 126.7%.

With `CC(=O)Nc1ncc(C(=O)Nc2cccc(-c3ccc(-c4nc5c(C)cccc5[nH]4)cc3)c2)s1` [TCMDC-136913] as the molecule, how does the “% Inhibition” value read?
Its value is 10.82%.

For `Cc1ccc(F)c(NC(=O)c2c(-c3c(F)cccc3Cl)noc2C)c1` [TCMDC-125643], which “% Inhibition” value is on record?
The value was -20.89%.

How did the “% Inhibition” value turn out when `c1cc(CN2CCC(CCN3CCCCC3)CC2)cc(-c2csc(-c3nc4ccccc4[nH]3)c2)c1` [TCMDC-133919] was run?
The value was 95.43%.

For `CN(C)CCNC(=O)c1ccc(-c2cnc3ccc(NCc4ccc(Cl)c(Cl)c4)nn23)cc1` [TCMDC-136678], which “% Inhibition” value is on record?
The value was 106.7%.

Which “% Inhibition” value does the source give for `CC(NC(=O)NC1CCC(CCN2CCCc3ccccc32)CC1)c1cccc2ccccc12` (centres unmarked) [TCMDC-136176] here?
Its value is 92.78%.

`Cc1ccc(C2(CN3CCC(NC(=O)c4[nH]ncc4Cl)CC3)CCCCC2)cc1` [TCMDC-124838] was tested. Which “% Inhibition” value did it give?
The value was 29.65%.
